For this test, the system named is Leishmania donovani. Description: Leishmania intramacrophage assay. It counts as functional, organism-based. The arrangement: scale not given: in the data most compounds retested in dose-response had high values.

The results in this text go back to ChEMBL document CHEMBL3988442, “University of Dundee, Small-Polar-MMV Screening Library” (2021).

Molecules are shown by their SMILES. Among all 69,000 compounds or so, about 1,000 (1.4%) showed an effect of 50% or more. Only a selection was taken, and strong results are over-represented in it overall.

Take `OCCc1ccccc1-n1ccnc1-c1cn(C2CCNCC2)nn1`: the “Percent Effect” value (30.3 µM, […]) is -17.07%.
Consider `Cc1cccc2[nH]c(-c3cn(C4CCNCC4)nn3)nc12`, for which the “Percent Effect” value (30.3 µM, […]) is recorded as 8.553%.
As to `CSc1ccccc1-n1ccnc1-c1cn(C2CCNCC2)nn1`, the “Percent Effect” value (30.3 µM, […]) is recorded as -6.736%.
As for `Cc1ccc(-n2ccnc2-c2cn(C3CCNCC3)nn2)c(Cl)c1`, the “Percent Effect” value (30.3 µM, […]) turned out to be 17.13%.
Regarding `Clc1ccccc1CCn1ccnc1-c1cn(C2CCNCC2)nn1`, the “Percent Effect” value (30.3 µM, […]) is -11.26%.
Regarding `Cc1cc2nc(-c3cn(C4CCNCC4)nn3)[nH]c2cc1C`, the “Percent Effect” value (30.3 µM, […]) is given as 79.71%.
Still for that read-out and setting: in the case of `Cc1c(C)c(C)c2[nH]c(-c3cn(C4CCNCC4)nn3)nc2c1C` it was 88.31%; in that of `COc1cccc(CCn2ccnc2-c2cn(C3CCNCC3)nn2)c1`, -3.244%.
The same measure, in the same setting: to `Cc1ccc2[nH]c(-c3cn(C4CCNCC4)nn3)nc2c1C` belongs 79.71%; to `CCCc1noc(CN2CCOCC2C)n1` (stereo unspecified), -25.75%.
For the molecule `COCc1noc(Cn2ncn3cccc3c2=O)n1`, the “Percent Effect” value (30.3 µM, […]) is -34.29%.
Regarding `Cc1nccc(N[C@H]2CN(C(=O)CN3CCOCC3)C[C@@H]2C(C)C)n1`, the “Percent Effect” value (30.3 µM, […]) worked out at 9.574%.
For the molecule `CC(C)n1cnc2c1C(C(=O)N1CCOCC1)N(CC1CC1)CC2.O=C(O)C(F)(F)F` (stereo unspecified), for the setting “30.3 µM, […]”, the “Percent Effect” value stood at 17.66%.
For the molecule `O=C(NCc1ccccn1)Nc1ccc2[nH]nnc2c1`, the “Percent Effect” value (30.3 µM, […]) amounted to 23.78%.
As to `Cn1ccc(CN2CCCC23CCN(Cc2ccccc2F)CC3)n1.O=C(O)C(F)(F)F.O=C(O)C(F)(F)F`, under “30.3 µM, […]”, the “Percent Effect” value stood at 36.62%.
The same measure, in the same setting: in the case of `O=C(O)[C@@H]1CN(Cc2ccc3nsnc3c2)C[C@H]1c1cccnc1` it was 23.58%.
Consider `Cc1ccccc1-c1noc(CN2CCn3c(nnc3C3CC3)C2)n1`, for which the “Percent Effect” value (30 µM, 30.03 µM) was found to be 9.47%.
`COc1cccc(CN2CC(O)CN(C(=O)C3CCC3)CC2=O)c1OC` (stereo unspecified): the “Percent Effect” value (30.3 µM, […]) was 10.32%.
On to `COc1c(C2CCCN2C(=O)c2ccoc2C)c(C)nn1C` (stereo unspecified), for which, where the note is “30.3 µM, […]”, the “Percent Effect” value amounted to 0.8433%.
The same measure, in the same setting: to `CCn1nc(C)cc1C(=O)NCc1cc(N(C)C)nc2ccccc12` belongs 34.59%; to `Cc1nn(C)cc1C(=O)NCc1cc(N(C)C)nc2ccccc12`, 27.45%; to `Cc1nn(C)c(C)c1C(=O)NCc1cc(N(C)C)nc2ccccc12`, 50.16%.
For `CCOC(=O)C1(Cc2ccc(Cl)cc2)CCN(Cc2ncc[nH]2)CC1`, the “Percent Effect” value (30.3 µM, […]) is 14.14%.
Consider `CNc1ncc(CN(C)C(=O)c2ccccc2C2CCNC2)cn1` (stereo unspecified), for which the “Percent Effect” value (30.3 µM, […]) is recorded as -3.65%.
Turning to `CC(O)CNC(=O)NCc1cccnc1OC1CCCC1` (stereo unspecified), under “30 µM, 30.03 µM”, the “Percent Effect” value was 16.57%.
As for `N#Cc1c(Cl)nsc1NCc1ccc(N2CCSCC2)cc1`, the “Percent Effect” value (30.3 µM, […]) is listed as 88.25%.
For `Cc1n[nH]cc1CNCc1ccnc(OCC(F)(F)F)c1.Cl`, the “Percent Effect” value (30.3 µM, […]) was 28.01%.
Turning to `COc1ncccc1CNc1snc(Cl)c1C#N`, where the note is “30.3 µM, […]”, the “Percent Effect” value is reported as 30.49%.
`O=S(=O)(NCc1cccnc1OC1CCCC1)N1CCCCC1`: the “Percent Effect” value (30.3 µM, […]) is on record as -4.69%.
On the same count and under the same terms, to `N#Cc1c(Cl)nsc1NCc1cccnc1OC1CCCC1` belongs 98.68%.
Take `CN(C)c1ncccc1CNc1snc(Cl)c1C#N`: for the setting “30.3 µM, […]”, the “Percent Effect” value is -27.87%.
For `Cc1ncsc1C(=O)NCc1ccnc(OCC(F)(F)F)c1`, under “30 µM”, the “Percent Effect” value is 34.79%.
For `N#Cc1c(Cl)nsc1NCc1ccnc(OCC(F)(F)F)c1`, the “Percent Effect” value (30.3 µM, […]) amounted to 96.62%.
The same measure, in the same setting: to `N#Cc1c(Cl)nsc1NCc1ccc(N2CCC(CO)CC2)cc1` belongs 13.7%; to `N#Cc1c(Cl)nsc1NCc1ccc(N2CCCC(C(N)=O)C2)cc1` (stereo unspecified), 27.85%; to `N#Cc1c(Cl)nsc1NCc1cccnc1OCC(F)(F)F`, 71.75%.
